For two sequences, binding signal results are on record in publication PMC7862700, “An all-to-all approach to the identification of sequence-specific readers for epigenetic DNA modifications on cytosine”.

Common to all, as to assay: DAPPL (digital affinity profiling via proximity ligation, sequencing); 10 mM Tris-HCl pH 7.5, 50 mM NaCl, 1 mM DTT, 4% glycerol, room temperature, 30 min; GST-TFs on glutathione beads, 16-mer random dsDNA library, 0.1% formaldehyde crosslink after washing; high values mean tight binding
Holding throughout (conditions): protein: recombinant; tags: N-terminal GST; dsDNA, one strand shown

The target of one assay is T1, FLI1 (Homo sapiens, UniProt Q01543 1-452).
T1 sequence: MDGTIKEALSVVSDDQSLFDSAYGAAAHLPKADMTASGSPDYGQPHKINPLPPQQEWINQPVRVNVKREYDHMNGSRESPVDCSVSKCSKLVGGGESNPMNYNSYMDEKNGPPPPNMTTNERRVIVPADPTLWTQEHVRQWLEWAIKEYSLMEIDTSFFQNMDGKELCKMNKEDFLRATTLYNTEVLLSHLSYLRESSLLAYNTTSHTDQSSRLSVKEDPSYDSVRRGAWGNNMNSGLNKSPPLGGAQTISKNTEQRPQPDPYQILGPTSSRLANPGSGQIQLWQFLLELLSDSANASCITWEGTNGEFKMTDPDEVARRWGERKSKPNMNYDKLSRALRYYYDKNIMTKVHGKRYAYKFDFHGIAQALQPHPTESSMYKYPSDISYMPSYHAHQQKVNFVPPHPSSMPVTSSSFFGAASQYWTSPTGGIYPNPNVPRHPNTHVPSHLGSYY
The essentials: (§1)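 Binding signal is given per hexamer as its read frequency for a factor divided by its frequency in the tag-only sample. GST-fused human transcription factors were expressed in yeast, captured on glutathione beads, barcoded with DNA and pooled with that sample, then incubated with 200 nmole of a 16-mer random double-stranded DNA library in Tris/NaCl/DTT/glycerol buffer for 30 min at room temperature. The pools were then washed, crosslinked, proximity-ligated, amplified by PCR and sequenced on an Illumina NextSeq500.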

A further assay addresses T2, ELK1 (Homo sapiens, UniProt P19419 1-428).
T2 sequence: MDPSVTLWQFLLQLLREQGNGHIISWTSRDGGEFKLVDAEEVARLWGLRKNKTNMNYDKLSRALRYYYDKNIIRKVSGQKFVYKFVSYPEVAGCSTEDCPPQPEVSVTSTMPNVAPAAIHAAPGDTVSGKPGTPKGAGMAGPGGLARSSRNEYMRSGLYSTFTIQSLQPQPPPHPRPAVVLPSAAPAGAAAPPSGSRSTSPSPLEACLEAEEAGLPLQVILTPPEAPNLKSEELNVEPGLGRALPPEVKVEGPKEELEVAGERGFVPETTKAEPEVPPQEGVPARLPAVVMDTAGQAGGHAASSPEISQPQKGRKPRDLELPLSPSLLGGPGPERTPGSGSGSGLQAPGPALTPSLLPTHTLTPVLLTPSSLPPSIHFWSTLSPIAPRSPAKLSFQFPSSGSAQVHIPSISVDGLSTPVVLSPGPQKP
The method in brief: as §1

In another assay the target is T3, GABPA (Homo sapiens, UniProt Q06546 1-454).
T3 sequence: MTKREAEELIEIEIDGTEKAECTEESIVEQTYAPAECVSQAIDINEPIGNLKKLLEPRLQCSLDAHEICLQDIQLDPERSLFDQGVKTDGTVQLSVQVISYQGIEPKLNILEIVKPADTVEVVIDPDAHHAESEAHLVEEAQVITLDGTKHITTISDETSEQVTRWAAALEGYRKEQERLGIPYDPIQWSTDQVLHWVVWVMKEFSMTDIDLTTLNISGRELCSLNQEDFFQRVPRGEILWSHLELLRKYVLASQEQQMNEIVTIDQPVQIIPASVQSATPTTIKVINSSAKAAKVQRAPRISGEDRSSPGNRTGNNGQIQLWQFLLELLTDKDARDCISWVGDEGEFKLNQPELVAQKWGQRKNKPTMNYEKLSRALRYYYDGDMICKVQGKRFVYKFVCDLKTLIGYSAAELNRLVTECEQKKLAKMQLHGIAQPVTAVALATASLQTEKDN
The method in brief:
as §1

Another assay has as its target T4, ERG (Homo sapiens, UniProt P11308 1-479).
T4 sequence: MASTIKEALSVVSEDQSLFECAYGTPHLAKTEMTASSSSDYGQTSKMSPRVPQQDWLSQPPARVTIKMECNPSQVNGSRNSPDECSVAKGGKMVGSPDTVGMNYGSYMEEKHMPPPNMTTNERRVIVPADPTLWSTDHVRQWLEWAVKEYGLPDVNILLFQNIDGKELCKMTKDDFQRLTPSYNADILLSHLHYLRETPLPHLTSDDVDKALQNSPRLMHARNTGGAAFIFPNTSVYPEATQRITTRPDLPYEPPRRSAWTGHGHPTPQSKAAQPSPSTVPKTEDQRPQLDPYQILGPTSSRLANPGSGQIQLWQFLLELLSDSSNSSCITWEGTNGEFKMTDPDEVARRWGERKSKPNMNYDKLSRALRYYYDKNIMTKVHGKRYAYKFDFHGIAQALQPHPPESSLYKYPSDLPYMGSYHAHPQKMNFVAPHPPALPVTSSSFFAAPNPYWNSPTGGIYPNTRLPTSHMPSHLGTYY
The essentials:
as §1

The target of a further assay is ELF1 (Homo sapiens, UniProt P32519 1-619). The essentials: as §1
ELF1, sequence (P32519 whole entry): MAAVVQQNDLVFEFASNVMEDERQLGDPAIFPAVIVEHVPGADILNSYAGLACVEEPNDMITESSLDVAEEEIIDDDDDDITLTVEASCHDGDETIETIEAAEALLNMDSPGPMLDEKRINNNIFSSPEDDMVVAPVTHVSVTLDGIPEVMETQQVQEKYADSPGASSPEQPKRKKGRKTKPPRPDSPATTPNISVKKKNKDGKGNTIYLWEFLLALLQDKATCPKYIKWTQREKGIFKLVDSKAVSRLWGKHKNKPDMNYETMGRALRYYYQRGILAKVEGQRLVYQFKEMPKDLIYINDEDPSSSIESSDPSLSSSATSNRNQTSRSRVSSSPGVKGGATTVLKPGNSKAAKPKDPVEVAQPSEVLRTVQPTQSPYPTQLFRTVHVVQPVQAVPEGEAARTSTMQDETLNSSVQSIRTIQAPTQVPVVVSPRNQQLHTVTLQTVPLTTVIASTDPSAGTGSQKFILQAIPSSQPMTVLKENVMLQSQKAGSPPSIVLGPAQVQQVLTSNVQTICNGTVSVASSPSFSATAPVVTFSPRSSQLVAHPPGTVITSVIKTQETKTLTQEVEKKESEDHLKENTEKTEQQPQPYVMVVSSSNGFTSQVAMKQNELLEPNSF
The next assay addresses T5, EHF (Homo sapiens, UniProt Q9NZC4 1-300).
T5 sequence: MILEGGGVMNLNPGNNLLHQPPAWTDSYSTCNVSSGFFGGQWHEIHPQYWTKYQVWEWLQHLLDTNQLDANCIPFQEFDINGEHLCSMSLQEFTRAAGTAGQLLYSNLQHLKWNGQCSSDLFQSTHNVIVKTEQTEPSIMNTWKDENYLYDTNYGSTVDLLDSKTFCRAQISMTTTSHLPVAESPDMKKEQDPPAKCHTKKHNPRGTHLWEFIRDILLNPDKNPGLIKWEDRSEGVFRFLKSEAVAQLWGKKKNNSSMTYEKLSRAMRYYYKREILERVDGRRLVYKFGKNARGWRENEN
The method in brief:
as §1

The target of another assay is SPI1 (Homo sapiens, UniProt P17947 1-270). The essentials: as §1
For the next assay, the target named is T6, ELK3 (Homo sapiens, UniProt P41970 1-407).
T6 sequence: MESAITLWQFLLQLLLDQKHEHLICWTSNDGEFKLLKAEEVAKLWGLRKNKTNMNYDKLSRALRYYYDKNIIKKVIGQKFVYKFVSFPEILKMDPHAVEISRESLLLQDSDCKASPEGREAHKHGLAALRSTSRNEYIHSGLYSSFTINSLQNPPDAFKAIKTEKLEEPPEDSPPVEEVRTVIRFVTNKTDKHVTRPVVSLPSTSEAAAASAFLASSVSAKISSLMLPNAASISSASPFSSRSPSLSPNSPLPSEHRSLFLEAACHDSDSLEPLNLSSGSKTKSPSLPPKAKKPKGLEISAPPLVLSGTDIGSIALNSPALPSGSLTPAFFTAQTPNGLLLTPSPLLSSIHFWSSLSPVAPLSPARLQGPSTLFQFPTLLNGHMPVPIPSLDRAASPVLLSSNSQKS
The method in brief: as §1

Another assay concerns the target T7, FEV (Homo sapiens, UniProt Q99581 1-238).
T7 sequence: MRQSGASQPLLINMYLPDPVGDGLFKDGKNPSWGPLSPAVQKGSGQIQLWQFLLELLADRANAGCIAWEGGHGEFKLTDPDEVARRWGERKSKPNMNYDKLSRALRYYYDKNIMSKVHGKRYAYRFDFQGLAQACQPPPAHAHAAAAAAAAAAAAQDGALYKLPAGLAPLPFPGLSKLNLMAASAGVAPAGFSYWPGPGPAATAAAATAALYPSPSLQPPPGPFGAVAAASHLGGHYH
The essentials:
as §1

A further assay concerns the target ETV5 (Homo sapiens, UniProt P41161 1-510). The method in brief:
as §1

Another assay addresses T8, SPIC (Homo sapiens, UniProt Q8N5J4 1-248).
T8 sequence: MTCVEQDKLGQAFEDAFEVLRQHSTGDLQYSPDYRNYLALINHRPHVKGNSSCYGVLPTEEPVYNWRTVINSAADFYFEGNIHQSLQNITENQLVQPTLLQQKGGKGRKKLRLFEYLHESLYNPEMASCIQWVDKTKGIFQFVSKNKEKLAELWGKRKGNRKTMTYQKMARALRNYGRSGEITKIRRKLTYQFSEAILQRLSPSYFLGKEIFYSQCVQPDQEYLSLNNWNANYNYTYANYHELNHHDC
The essentials: as §1

The target in a further assay is ELF4 (Homo sapiens, UniProt Q99607 1-663). The method in brief: as §1
ELF4, sequence (Q99607 whole entry): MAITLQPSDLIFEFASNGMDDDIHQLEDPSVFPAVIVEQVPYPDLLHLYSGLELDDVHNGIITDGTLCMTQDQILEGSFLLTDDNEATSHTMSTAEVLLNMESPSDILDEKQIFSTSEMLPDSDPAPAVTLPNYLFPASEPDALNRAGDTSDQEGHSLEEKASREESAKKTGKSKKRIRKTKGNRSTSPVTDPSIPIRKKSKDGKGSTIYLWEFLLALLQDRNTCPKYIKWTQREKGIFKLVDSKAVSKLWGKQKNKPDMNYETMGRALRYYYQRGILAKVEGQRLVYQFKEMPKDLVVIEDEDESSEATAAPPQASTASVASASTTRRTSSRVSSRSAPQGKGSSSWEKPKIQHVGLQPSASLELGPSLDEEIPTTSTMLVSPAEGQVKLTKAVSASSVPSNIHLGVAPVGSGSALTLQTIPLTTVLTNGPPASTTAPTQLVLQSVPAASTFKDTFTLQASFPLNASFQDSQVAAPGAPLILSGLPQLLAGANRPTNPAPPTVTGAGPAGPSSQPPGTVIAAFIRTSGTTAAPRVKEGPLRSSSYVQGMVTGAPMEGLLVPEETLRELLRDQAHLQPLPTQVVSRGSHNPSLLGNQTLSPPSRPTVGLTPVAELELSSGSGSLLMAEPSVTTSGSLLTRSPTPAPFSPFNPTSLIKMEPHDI
The target in another assay is T9, ELK4 (Homo sapiens, UniProt P28324-2 1-405).
T9 sequence: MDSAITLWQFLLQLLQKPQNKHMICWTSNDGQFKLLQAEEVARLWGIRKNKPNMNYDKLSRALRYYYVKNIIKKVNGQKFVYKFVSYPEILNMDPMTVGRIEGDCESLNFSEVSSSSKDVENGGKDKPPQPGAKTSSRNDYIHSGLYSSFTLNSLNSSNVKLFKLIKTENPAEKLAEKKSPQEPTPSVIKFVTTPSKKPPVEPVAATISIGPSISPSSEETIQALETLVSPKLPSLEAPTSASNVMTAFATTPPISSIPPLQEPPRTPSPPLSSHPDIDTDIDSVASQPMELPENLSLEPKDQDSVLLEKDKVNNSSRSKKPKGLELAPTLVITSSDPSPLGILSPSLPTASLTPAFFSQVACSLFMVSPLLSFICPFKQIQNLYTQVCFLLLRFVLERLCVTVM
The essentials: as §1

In a further assay the target is T10, ELF3 (Homo sapiens, UniProt P78545 1-371).
T10 sequence: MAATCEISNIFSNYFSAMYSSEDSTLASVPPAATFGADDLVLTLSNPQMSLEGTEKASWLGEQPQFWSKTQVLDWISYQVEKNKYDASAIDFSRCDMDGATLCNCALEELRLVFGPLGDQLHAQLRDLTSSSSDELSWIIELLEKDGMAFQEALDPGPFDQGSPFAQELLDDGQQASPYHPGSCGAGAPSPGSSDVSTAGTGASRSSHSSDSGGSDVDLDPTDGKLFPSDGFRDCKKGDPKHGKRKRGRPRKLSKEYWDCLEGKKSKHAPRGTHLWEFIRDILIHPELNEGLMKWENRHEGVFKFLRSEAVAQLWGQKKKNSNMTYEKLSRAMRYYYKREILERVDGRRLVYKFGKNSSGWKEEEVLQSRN
The method in brief: as §1

A further assay deals with ETV1 (Homo sapiens, UniProt P50549 1-477). The method in brief:
as §1

The target of another assay is SPIB (Homo sapiens, UniProt Q01892 1-262). The method in brief:
as §1

The target in a further assay is T11, ETV2 (Homo sapiens, UniProt O00321 1-342).
T11 sequence: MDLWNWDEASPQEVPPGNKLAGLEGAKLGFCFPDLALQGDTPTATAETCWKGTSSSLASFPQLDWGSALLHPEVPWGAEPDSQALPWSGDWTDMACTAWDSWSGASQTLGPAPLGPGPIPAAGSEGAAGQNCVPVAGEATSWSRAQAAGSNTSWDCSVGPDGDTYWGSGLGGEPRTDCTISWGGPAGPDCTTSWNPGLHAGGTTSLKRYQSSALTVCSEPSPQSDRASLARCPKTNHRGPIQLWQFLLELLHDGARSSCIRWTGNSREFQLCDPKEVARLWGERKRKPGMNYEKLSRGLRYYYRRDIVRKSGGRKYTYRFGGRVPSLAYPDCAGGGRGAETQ
The method in brief:
as §1

ETV1, sequence (P50549 whole entry): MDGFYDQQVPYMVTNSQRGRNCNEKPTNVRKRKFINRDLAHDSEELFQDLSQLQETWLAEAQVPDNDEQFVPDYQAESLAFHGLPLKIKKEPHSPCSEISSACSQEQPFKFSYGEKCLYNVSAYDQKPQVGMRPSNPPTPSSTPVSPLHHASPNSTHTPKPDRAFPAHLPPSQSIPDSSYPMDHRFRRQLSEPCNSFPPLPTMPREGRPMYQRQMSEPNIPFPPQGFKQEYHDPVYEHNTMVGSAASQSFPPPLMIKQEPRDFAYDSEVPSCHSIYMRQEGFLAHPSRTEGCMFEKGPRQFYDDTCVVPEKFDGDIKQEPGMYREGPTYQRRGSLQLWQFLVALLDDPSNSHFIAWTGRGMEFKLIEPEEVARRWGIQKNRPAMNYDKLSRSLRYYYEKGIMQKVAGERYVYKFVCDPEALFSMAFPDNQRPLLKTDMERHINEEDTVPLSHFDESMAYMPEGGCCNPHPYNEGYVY
ETV5, sequence (P41161 whole entry): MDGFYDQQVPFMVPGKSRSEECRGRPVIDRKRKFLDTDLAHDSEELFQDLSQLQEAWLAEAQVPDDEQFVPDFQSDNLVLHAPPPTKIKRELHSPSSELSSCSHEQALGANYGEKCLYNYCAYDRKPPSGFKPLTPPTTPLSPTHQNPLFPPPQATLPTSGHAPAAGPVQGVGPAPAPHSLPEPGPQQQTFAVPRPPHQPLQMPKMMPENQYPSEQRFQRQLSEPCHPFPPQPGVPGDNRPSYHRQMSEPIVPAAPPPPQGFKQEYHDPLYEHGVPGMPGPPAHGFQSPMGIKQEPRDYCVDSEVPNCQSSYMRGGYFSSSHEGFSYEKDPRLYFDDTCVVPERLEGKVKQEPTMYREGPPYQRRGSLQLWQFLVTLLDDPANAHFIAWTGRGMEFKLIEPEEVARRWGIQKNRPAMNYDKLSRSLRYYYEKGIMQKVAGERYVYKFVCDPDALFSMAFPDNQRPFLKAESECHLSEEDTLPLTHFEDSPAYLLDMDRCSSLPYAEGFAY
SPIB, sequence (Q01892 whole entry): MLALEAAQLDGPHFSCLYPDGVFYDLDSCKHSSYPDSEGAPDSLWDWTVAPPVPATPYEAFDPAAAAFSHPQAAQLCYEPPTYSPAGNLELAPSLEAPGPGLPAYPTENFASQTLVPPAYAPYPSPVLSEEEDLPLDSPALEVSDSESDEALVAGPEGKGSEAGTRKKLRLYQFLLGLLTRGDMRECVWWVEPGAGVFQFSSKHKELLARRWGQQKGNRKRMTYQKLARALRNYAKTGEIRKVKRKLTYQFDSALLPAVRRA

Consider GATATG, for which the binding signal with FLI1 was 1.15 fold enrichment (6-mer frequency, TF over GST control); in the assay with ELK1 it was 1.06 fold enrichment (6-mer frequency, TF over GST control); in the assay with GABPA, 1.07 fold enrichment (6-mer frequency, TF over GST control); in the assay with ERG it was 1.11 fold enrichment (6-mer frequency, TF over GST control); with ELF1 it was 1.03 fold enrichment (6-mer frequency, TF over GST control); with EHF it was 1.12 fold enrichment (6-mer frequency, TF over GST control). For the same sequence, the binding signal is 1.06 fold enrichment (6-mer frequency, TF over GST control) with SPI1; 1.04 fold enrichment (6-mer frequency, TF over GST control) in the assay with ELK3; 1.08 fold enrichment (6-mer frequency, TF over GST control) with FEV; 1.1 fold enrichment (6-mer frequency, TF over GST control) with ETV5; 1.23 fold enrichment (6-mer frequency, TF over GST control) in the assay with SPIC; 1.11 fold enrichment (6-mer frequency, TF over GST control) with ELF4. The binding signal with ELK4 was 1.07 fold enrichment (6-mer frequency, TF over GST control); in the assay with ELF3, 1.08 fold enrichment (6-mer frequency, TF over GST control); with ETV1, 1.03 fold enrichment (6-mer frequency, TF over GST control).

With GTTTGG, the binding signal in the assay with FLI1 is 1.07 fold enrichment (6-mer frequency, TF over GST control); with ELK1 it was 1.07 fold enrichment (6-mer frequency, TF over GST control); in the assay with GABPA it was 1.04 fold enrichment (6-mer frequency, TF over GST control); in the assay with ELF1 it was 1.05 fold enrichment (6-mer frequency, TF over GST control); in the assay with SPI1 it was 1.01 fold enrichment (6-mer frequency, TF over GST control); with SPIB, 1.1 fold enrichment (6-mer frequency, TF over GST control). For the same sequence, the binding signal in the assay with FEV is 1.06 fold enrichment (6-mer frequency, TF over GST control); with ETV5, 1.03 fold enrichment (6-mer frequency, TF over GST control); with SPIC it was 1.24 fold enrichment (6-mer frequency, TF over GST control); in the assay with ELF4 it was 1.03 fold enrichment (6-mer frequency, TF over GST control); with ELK4, 1.08 fold enrichment (6-mer frequency, TF over GST control); in the assay with ETV2, 1.06 fold enrichment (6-mer frequency, TF over GST control). In addition, in the assay with ETV1, the binding signal is 1.07 fold enrichment (6-mer frequency, TF over GST control).
